CRFBP-R2 block: antagonists of CRF-BP/CRF-R2 complex, primary screen, cell-based, HEK293, calcium dye fluorescence, uHTS; 0.59% of 350,000 active; AID 588475, 2011; inhibition, % at 11.8 µM; CRF-induced calcium fluorescence;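 active = inhibition of the ligand-induced calcium signal above about 50% at the single tested concentration, limit read from the data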
CRFR2-BP ag: agonists of CRF-BP/CRF-R2 complex, primary screen, cell-based, HEK293, calcium dye fluorescence, uHTS; activation, % at 13.2 µM; CRF-binding protein / CRF receptor 2 complex (human); 0.46% of 350,000 active; calcium dye fluorescence (FLIPR); percent of saturating CRF peptide response;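 active = activation of at least 50%, plus an integration ratio under a set limit after plate pattern correction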;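 also: plate controls were neutral control wells without compound for no effect and CRF at EC100 for full effect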
cardiac RTF act: cardiac RTF calcium sensitivity activators, primary screen, biochemical, IANBD-TnC fluorescence, EC20 calcium; AID 493008, 2010; IANBD-labeled TnC RTF fluorescence at EC20 calcium; 0% EC20 calcium, 100% full calcium; Troponin I, cardiac muscle (Homo sapiens) + Troponin T, cardiac muscle (Homo sapiens) + …; activation, % at 7.2 µM; 0.24% of 340,000 active;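 active = activation above the mean over all tested compounds plus 3 SD, cut at about 30% in these data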;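 also: rise in fluorescence read as greater calcium sensitivity of cardiac thin filaments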
LANA DNA inh: inhibitors of KSHV C-LANA binding to DNA, primary screen, biochemical, fluorescence polarization, FAM-LBS DNA, MBP-C-LANA, single point | Kaposi's sarcoma herpesvirus LANA C-terminal domain (residues 932-1162) DNA binding | inhibition, % at 9 µM | 0.078% of 340,000 active | AID 504423, 2011;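 active = highest replicate inhibition at or above 60% at 9 µM, even if other replicates fall short; inactive = all replicates below 60% inhibition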;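 also: 0% = neutral control wells and 100% = 4 µM acridine orange control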
RTF Ca sens inh: cardiac RTF calcium sensitivity inhibitors, primary screen, biochemical, IANBD-TnC fluorescence, EC70 calcium; inhibition, % at 7.15 µM; IANBD-labeled cardiac RTF, Ca2+ fluorescence; Troponin I, cardiac muscle (Homo sapiens) + Troponin T, cardiac muscle (Homo sapiens) + …; AID 493244, 2011; 0.12% of 340,000 active;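 active = inhibition above the mean inhibition of all tested compounds plus 3 SD, cut at about 17% in these data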;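 also: assay run at fixed EC70 calcium of 1.6 mM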
Keap1-Nrf2 PPI: Keap1-Nrf2 protein-protein interaction inhibitors, primary screen, biochemical, fluorescence polarization, single point. Kelch-like ECH-associated protein 1 (Homo sapiens), Q14145. Keap1 Kelch-Nrf2 peptide fluorescence polarization, 1536-well. inhibition, % at 9.4 µM. 0.15% of 340,000 active. AID 504523, 2011; in the data active = inhibition above about 12%;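 also: human Keap1 Kelch domain with fluorescein labeled Nrf2 9mer peptide probe; 0% = neutral control wells and 100% = peptide positive control; higher means more block of Keap1 binding to Nrf2 peptide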
Target sequence (Q14145 whole entry, looked up, the tested form may be a part): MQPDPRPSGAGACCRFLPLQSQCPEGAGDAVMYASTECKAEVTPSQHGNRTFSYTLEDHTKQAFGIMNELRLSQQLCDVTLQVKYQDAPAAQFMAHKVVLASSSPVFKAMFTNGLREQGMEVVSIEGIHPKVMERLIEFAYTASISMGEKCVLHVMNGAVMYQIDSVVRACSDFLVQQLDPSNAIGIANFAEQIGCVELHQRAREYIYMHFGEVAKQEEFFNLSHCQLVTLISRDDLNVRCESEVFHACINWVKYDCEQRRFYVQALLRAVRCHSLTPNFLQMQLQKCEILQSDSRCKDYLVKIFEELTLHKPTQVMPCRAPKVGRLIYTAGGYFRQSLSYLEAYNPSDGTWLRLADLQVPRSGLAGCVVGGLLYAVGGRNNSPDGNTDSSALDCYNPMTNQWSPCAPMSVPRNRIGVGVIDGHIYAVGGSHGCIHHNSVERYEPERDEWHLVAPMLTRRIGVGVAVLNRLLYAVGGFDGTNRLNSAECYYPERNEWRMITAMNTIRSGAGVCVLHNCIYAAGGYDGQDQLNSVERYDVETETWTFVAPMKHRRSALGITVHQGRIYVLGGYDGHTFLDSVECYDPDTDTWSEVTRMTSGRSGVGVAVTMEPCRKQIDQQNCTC
Keap1 TSA: Keap1 Kelch domain binders by thermal stabilisation, dose response, biophysical, thermal shift, RT-PCR instrument, cherry-pick; shares compounds with Keap1-Nrf2 PPI; delta Tm; active compounds read high; max delta Tm, degrees C; 8% of 400 active; in the data active = max delta Tm above about 0.48 degrees C
Dye-only ctr: Sypro Orange dye melt without protein, dose response, artefact control for Keap1-Nrf2 interaction inhibitor project, biochemical, thermal shift counterscreen, cherry-pick. shares compounds with Keap1-Nrf2 PPI. Sypro Orange dye-only thermal melt, no protein, delta Tm; top dose 26 µM. delta Tm, degrees C (test concentration not listed). 140 tested, under 10 active. AID 651858, 2012;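 active = at highest dose tested, delta Tm positive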
Numbers without * were called inactive; i = inactive; · = not tested or not shown. Hits are enriched below; roughly 1.3% of the tested compounds scored in any of these assays.

SMILES | CRFBP-R2 block | CRFR2-BP ag | cardiac RTF act | LANA DNA inh | RTF Ca sens inh | Keap1-Nrf2 PPI | Keap1 TSA | others
COc1cc(NS(=O)(=O)c2ccc(NC(=S)NC(=O)/C=C/c3ccco3)cc2)ncn1 | 21 | 6 | -7 | 34 | -8 | 17* | 0.83*
C=CCOC(=O)C1=C[C@H](c2csc3ccccc23)C[C@H](OCc2ccc(CO)cc2)O1 | 9 | 0 | -3 | 44 | -18 | 17* | -0.19 | Dye-only ctr=-27
N#CCCN(CCC#N)C(=O)C1c2ccccc2Oc2ccccc21 | 13 | -1 | 12 | 95* | -22 | 64* | -0.18 | Dye-only ctr=-32
O=C(Nc1ccc(C(=O)N2CCCC2)cc1)C1CCCCC1 | -2 | 4 | 2 | 1 | -7 | 7 | ·
CCc1cc(C(=O)c2ccc(OC)cc2)c(N)s1 | -10 | -2 | · | 10 | · | 26* | -0.18
COc1nc(N)nc(CC(=O)C2CC2)n1 | -2 | -2 | 0 | 1 | -2 | -4 | ·
CN(Cc1ccncn1)C(=O)C1CCC(=O)N(Cc2cccc(C(F)(F)F)c2)C1 (centres undefined) | 19 | -3 | -2 | 0 | -2 | 1 | ·
COc1c(F)c(F)c(C(=O)O)c(Nc2cccc(C)c2)c1F | 21 | 0 | · | -1 | · | 1 | ·
Cc1cc(=O)[nH]c2c(N=Nc3ccc(O)cc3)c(N)nn12 | 3 | 0 | -2 | 1 | 1 | 3 | ·
CC(=O)OCCNc1cc(N2CCN(C)CC2)c2noc3c2c1C(=O)c1ccccc1-3 | 44 | -2 | 3 | -8 | -8 | -72 | ·
COC(=O)c1ccccc1NC1=C/C(=N\S(=O)(=O)c2ccc(C(=O)O)cc2)c2ccccc2C1=O | 14 | -3 | -3 | 10 | -12 | 14* | 1.4* | Dye-only ctr=8.1*
CC1CCN(c2ccc3c(c2)S(=O)(=O)c2ccccc2C3=O)CC1 | -25 | 36 | 21 | 24 | -30 | 21* | 0.32
COc1ccc(C(=O)c2ccsc2N)cc1 | -3 | 6 | 65* | 57 | -49 | 14* | -0.04
COc1ccc2c(CCNC(N)=S)c[nH]c2c1 | 0 | 1 | 2 | 0 | 5 | -1 | ·
CCOC(=O)c1c(C)[nH]c(C(=O)COC(=O)c2cccnc2Cl)c1C | -2 | 0 | -1 | 11 | -3 | 25* | -0.07 | Dye-only ctr=-27
CCCCOc1ccc(/C=C2/Sc3ccccc3C2=O)cc1 | 2 | 1 | 6 | 0 | 0 | 13* | -0.12
Nc1cccc2cc(S(=O)(=O)O)ccc12 | 19 | 2 | -11 | 73* | 6 | 15* | 0.24
CN1C/C(=C/c2ccncc2)C(=O)/C(=C/c2ccncc2)C1 | 2 | 1 | -3 | 1 | -16 | -1 | ·
CC(Sc1nc2ccccc2s1)C(=O)Nc1nnc(C(C)C)s1 (centres undefined) | -26 | -2 | -2 | 81* | -4 | 71* | -0.04
CC(C)N1CC=C2C(C#N)=C(N)C(C#N)(C#N)C(c3ccccc3)C2C1 (centres undefined) | -27 | 90* | 46* | 33 | -77 | 12* | -0.09 | Dye-only ctr=-30
COc1[nH]c(/N=C/c2ccccc2)c(C#N)c1C#N | -4 | 22 | 106* | 102* | -175 | 78* | -0.04
O=[N+]([O-])c1cc(C(F)(F)F)ccc1NC1CCN(Cc2ccccc2)CC1 | -4 | 3 | · | 29 | · | 43* | -0.06 | Dye-only ctr=-22
CC1=CC(c2ccc(Cl)cc2)n2nc(NC(=O)CCCC(=O)O)nc2N1 (centres undefined) | -3 | 0 | -3 | 0 | 0 | 0 | ·
O=C(NCc1cccs1)C(=O)NCC(c1ccco1)N1CCN(c2ccccc2)CC1 (centres undefined) | -5 | 2 | 0 | -1 | -13 | -3 | ·
N=c1c(C(=O)NCc2ccc(F)cc2)cc2c(=O)n3ccccc3nc2n1CCCN1CCOCC1 | 11 | -3 | 2 | -1 | 5 | -3 | ·
SMILES | CRFBP-R2 block | CRFR2-BP ag | cardiac RTF act | LANA DNA inh | RTF Ca sens inh | Keap1-Nrf2 PPI | Keap1 TSA | others
CCOC(=O)c1sc(N2C(=O)C(O)=C(C(=O)c3ccco3)C2c2ccco2)nc1C (centres undefined) | -3 | 1 | 5 | 2 | -3 | -7 | ·
Cc1ccc(NC(=O)CN2C(=O)NC3(CCCCCC3)C2=O)cc1Cl | -14 | 0 | 0 | -1 | -13 | 20* | -0.03
O=C(CC1SC(=O)N(c2ccccc2)C1=O)Nc1ccccc1 (centres undefined) | -20 | 5 | 4 | 0 | -9 | -6 | ·
COc1ccc(C(=O)c2ccc(CC#N)s2)cc1 | 11 | -2 | 5 | 1 | -8 | -5 | ·
O=C1CCn2c1c(O)c1ccccc1c2=O | -33 | 23 | 11 | 31 | -9 | 19* | -0.07 | Dye-only ctr=-31
N#Cc1c(SCC(=O)Nc2nncs2)sc2c(O)cc(=O)[nH]c12 | -10 | 5 | -5 | 20 | -12 | 21* | 0.19 | Dye-only ctr=-32
Cc1cc2nc3c(=O)n(C4CCCCC4)c(=O)[nH]c3nc2cc1N | -349 | 380 | 566* | 97* | i | 48* | -0.03 | Dye-only ctr=-25
Cc1cc(-c2ccc(C)c(S(=O)(=O)N3CCN(C(=O)c4ccco4)CC3)c2)on1 | -4 | -1 | 2 | -1 | -1 | -6 | ·
COc1ccccc1CNC(=O)c1ccccc1NS(C)(=O)=O | 8 | -2 | -5 | -1 | -15 | 21* | -0.13
O=C(NNc1ncnc2sccc12)c1ccc(Cl)cc1 | -4 | -1 | · | 16 | · | 27* | -0.05
NC(=O)COc1ccc(NC(=O)CC23CC4CC(CC(C4)C2)C3)cc1 | -17 | 0 | 0 | 1 | -3 | 22* | -0.09
N=c1c(C(=O)NC2CCCC2)cc2c(=O)n3ccccc3nc2n1C1CCCCC1 | 5 | -1 | 0 | 17 | 6 | 17* | -0.06
CCC(CNc1cc(OC)cc2cccnc12)NC1CCCCC1 (centres undefined) | -10 | 3 | 7 | 15 | -16 | 17* | 0.03 | Dye-only ctr=-27
COC(=O)c1cc2ccsc2n1Cc1cc(=O)n2ccccc2n1 | 2 | -2 | -3 | 0 | 1 | -4 | ·
Cc1ccc(CN2CC(C(=O)NCCCn3nc(C)cc3C)CC2=O)cc1 (centres undefined) | -4 | -1 | 3 | -1 | -4 | -4 | ·
Cc1cccn2c(=O)c3cc(S(=O)(=O)c4ccccc4)c(=N)n(Cc4ccco4)c3nc12 | 7 | 1 | 2 | 0 | -5 | 1 | ·

Bioassay records: PubChem, several laboratories
